This passage reports residual activity results from ChEMBL document CHEMBL2218924, “A broad activity screen in support of a chemogenomic map for kinase signalling research and drug discovery” (Biochem J, 2013).

Each structure is given as a SMILES string.

Assay [1] has as its target T1, Ephrin type-B receptor 1 (Homo sapiens) (UniProt P54762).
T1 sequence (whole entry): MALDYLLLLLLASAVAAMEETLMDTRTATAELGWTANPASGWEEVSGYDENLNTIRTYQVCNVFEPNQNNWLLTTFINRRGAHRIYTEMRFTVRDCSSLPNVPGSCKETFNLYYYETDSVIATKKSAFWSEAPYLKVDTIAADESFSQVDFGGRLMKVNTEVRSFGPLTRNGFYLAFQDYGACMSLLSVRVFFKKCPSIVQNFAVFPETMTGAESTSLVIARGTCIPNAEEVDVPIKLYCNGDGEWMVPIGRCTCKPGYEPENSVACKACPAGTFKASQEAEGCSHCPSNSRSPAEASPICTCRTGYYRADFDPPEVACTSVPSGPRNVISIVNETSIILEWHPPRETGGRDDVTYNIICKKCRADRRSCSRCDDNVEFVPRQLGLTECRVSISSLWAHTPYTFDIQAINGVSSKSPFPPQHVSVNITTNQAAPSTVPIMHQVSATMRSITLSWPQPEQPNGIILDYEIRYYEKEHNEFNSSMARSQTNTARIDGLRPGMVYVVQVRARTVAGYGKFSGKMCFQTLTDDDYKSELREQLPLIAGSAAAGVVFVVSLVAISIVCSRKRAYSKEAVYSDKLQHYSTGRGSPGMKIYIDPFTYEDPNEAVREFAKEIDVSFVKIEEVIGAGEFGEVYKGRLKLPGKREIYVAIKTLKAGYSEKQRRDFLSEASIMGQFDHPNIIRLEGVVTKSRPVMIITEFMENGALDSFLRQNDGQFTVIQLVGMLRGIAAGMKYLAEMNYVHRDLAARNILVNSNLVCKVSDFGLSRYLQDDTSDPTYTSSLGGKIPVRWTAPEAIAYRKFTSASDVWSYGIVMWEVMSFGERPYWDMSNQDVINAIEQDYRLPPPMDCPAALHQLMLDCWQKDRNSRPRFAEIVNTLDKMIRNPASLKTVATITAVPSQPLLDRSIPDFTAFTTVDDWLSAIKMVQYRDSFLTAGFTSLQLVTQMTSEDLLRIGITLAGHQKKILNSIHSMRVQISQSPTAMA
The settings on record: at 10 µM.

Assay [2] has as its target T2, Ephrin type-B receptor 2 (Homo sapiens) (UniProt P29323).
T2 sequence (whole entry): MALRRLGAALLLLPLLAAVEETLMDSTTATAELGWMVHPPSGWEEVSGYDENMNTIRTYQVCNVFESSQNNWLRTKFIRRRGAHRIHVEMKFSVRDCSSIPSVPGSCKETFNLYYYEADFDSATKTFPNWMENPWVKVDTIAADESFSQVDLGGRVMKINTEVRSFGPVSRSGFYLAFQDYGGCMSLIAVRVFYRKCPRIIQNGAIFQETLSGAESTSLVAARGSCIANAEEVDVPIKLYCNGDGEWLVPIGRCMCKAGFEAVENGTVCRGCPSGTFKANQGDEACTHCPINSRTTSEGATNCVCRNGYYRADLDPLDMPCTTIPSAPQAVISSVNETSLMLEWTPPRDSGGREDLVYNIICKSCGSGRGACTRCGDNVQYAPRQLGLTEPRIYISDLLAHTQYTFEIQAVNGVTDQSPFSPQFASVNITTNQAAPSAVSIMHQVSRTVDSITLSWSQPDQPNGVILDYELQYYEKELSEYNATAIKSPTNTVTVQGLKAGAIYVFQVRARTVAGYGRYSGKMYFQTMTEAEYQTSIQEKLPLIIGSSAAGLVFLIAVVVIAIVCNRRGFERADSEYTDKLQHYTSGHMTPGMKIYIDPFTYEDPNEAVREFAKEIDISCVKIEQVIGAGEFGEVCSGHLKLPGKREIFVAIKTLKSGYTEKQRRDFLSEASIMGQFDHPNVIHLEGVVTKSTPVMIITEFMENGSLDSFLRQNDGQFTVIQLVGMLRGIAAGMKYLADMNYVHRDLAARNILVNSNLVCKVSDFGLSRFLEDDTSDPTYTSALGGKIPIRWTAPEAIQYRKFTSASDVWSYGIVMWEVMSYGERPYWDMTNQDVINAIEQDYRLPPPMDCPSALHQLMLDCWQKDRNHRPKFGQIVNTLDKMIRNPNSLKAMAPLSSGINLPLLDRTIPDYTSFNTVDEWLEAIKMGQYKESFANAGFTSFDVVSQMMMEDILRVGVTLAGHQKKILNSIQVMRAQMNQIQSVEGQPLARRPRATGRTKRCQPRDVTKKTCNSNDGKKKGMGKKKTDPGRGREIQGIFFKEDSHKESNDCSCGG
Particulars: at 1 µM; call rule not given here.

For assay [3], the target named is T2, Ephrin type-B receptor 2 (Homo sapiens). Particulars: at 10 µM.
Assay [4] deals with T3, Ephrin type-B receptor 3 (Homo sapiens) (UniProt P54753).
T3 sequence (whole entry): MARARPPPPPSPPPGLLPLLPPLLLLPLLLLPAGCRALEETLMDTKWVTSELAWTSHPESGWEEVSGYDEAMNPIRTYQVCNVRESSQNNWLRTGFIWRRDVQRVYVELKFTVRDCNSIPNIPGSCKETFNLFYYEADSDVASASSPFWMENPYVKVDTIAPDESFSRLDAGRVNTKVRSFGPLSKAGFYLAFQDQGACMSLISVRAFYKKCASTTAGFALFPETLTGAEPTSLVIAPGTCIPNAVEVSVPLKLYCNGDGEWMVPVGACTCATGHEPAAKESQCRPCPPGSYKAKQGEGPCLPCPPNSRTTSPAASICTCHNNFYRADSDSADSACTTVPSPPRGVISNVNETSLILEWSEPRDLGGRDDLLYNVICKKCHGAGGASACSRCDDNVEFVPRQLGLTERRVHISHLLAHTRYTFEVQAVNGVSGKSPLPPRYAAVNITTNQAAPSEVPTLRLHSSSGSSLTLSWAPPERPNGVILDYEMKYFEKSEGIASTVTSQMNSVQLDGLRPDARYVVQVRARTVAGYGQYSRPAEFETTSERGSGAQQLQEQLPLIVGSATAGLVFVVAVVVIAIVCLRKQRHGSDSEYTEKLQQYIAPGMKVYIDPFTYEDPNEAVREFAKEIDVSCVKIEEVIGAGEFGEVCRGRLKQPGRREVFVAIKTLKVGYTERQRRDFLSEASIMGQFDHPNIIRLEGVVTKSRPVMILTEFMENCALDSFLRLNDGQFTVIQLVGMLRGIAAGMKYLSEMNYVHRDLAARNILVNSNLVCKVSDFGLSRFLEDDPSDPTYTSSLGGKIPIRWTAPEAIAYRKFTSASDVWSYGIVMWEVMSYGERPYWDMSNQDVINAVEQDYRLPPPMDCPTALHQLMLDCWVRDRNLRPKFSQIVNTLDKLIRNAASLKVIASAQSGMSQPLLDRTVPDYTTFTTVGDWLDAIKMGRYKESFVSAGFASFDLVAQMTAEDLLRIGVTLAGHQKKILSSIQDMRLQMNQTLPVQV
The settings on record: at 1 µM.

The target of assay [5] is T3, Ephrin type-B receptor 3 (Homo sapiens). Particulars: at 10 µM.
In assay [6] the target is T4, Ephrin type-B receptor 4 (Homo sapiens) (UniProt P54760).
T4 sequence (whole entry): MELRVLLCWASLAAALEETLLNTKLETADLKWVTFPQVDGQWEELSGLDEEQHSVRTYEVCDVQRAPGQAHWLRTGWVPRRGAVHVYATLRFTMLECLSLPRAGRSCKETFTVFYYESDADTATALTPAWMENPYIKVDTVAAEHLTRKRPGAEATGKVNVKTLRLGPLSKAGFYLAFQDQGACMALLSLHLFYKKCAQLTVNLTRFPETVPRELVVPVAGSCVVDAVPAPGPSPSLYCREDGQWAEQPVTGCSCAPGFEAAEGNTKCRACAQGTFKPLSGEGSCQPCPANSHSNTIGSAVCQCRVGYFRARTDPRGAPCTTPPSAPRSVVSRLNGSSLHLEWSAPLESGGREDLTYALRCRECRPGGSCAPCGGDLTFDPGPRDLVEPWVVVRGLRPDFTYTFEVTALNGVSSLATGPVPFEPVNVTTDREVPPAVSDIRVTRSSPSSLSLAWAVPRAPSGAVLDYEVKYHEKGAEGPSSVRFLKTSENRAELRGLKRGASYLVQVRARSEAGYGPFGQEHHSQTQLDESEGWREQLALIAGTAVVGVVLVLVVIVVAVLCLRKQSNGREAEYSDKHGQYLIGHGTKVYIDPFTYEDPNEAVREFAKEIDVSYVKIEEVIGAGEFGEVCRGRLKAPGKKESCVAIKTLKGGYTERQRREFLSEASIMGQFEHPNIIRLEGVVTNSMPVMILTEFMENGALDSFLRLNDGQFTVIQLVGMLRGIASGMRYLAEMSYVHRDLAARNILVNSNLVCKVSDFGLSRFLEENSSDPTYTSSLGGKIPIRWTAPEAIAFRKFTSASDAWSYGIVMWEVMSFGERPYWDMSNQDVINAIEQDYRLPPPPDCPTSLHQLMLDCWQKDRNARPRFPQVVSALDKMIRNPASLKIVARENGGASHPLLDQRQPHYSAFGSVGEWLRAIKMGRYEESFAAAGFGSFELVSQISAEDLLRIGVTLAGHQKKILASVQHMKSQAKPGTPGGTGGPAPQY
The settings on record: at 1 µM.

The target in assay [7] is T4, Ephrin type-B receptor 4 (Homo sapiens). Particulars: at 10 µM.
The target of assay [8] is Receptor tyrosine-protein kinase erbB-4 (Homo sapiens) (UniProt Q15303). The settings on record: at 1 µM.
The target is the same in assay [9]. The settings on record: at 10 µM.
Assay [10] concerns the target Focal adhesion kinase 1 (Homo sapiens) (UniProt Q05397). The settings on record: at 1 µM.

Chain of Receptor tyrosine-protein kinase erbB-4 (Homo sapiens) (Q15303 whole entry): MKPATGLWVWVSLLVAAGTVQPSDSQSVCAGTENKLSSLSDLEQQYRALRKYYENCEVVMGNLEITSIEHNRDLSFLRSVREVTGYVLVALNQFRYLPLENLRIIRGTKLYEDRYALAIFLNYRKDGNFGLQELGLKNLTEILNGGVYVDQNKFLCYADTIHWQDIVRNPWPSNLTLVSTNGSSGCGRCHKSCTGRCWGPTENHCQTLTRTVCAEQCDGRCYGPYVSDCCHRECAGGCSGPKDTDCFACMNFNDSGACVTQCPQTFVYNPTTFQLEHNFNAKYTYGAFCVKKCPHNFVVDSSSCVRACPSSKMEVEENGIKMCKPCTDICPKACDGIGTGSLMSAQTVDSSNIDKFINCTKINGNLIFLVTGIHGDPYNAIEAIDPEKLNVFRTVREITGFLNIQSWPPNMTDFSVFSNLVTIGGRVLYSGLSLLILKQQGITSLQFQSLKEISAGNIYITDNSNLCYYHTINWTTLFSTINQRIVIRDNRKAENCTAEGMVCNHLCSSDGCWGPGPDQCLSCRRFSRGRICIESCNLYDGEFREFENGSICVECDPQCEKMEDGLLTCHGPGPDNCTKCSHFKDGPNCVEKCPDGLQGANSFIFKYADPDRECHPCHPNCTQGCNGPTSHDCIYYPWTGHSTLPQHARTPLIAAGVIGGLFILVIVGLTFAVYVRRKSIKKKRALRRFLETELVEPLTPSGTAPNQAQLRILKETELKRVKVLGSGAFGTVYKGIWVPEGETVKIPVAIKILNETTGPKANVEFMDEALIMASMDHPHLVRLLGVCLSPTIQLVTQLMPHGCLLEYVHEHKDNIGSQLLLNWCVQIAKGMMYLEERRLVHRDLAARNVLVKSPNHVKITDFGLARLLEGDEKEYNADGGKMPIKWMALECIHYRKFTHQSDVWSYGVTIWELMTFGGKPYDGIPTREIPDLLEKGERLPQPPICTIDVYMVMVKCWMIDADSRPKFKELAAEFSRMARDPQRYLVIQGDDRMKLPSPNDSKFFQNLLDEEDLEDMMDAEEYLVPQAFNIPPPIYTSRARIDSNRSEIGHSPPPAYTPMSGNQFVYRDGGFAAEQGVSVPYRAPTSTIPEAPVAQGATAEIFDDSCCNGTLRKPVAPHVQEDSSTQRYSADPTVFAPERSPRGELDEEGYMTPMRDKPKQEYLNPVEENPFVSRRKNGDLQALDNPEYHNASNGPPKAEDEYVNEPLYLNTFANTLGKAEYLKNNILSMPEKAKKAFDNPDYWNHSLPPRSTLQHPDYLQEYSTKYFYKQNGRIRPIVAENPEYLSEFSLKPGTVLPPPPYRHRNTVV
Chain of Focal adhesion kinase 1 (Homo sapiens) (Q05397 2-1052 limits assumed): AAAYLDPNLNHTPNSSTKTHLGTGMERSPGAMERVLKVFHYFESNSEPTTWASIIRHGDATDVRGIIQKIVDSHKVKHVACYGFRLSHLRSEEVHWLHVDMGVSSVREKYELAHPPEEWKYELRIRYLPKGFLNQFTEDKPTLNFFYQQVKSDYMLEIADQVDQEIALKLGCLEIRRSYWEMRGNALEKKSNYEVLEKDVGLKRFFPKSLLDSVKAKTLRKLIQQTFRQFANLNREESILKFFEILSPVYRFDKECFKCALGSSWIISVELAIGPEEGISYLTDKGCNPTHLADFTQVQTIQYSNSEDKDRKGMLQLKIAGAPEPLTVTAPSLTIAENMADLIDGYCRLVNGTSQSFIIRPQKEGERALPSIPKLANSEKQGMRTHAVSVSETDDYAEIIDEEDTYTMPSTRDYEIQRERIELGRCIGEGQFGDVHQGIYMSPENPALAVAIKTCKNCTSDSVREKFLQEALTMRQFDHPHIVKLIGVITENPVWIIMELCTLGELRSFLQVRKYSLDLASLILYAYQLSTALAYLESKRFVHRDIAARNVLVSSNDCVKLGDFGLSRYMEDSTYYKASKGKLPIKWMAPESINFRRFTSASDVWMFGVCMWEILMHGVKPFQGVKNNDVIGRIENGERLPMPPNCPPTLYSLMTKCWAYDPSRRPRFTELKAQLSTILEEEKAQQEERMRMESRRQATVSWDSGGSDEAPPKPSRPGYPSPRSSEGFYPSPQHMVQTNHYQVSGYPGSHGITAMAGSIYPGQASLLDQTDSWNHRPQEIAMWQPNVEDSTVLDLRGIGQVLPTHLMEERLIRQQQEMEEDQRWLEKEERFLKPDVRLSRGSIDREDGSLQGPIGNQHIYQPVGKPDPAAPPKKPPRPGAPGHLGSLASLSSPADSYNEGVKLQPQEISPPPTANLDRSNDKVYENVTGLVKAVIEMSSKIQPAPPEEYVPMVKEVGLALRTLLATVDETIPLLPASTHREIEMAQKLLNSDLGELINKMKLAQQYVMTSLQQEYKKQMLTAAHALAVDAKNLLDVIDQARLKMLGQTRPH

In the case of `Cc1nc(-c2ccccc2)c(-c2ccncc2)o1`, the residual activity was 55% in assay [1]; 36% in assay [2]; 31% in assay [3]; 126% (inactive) in assay [4]; 107% in [5]; 105% in assay [6]. In addition, the residual activity in assay [7] came to 79%; in [8], 118%; in [9], 110%; in [10], 111%.

As a reminder, the residual activity is the signal under treatment as a percentage of the control signal.
